# Hit rate of the full screen: of about 5,500 compounds, about 2,000 (36%) were called active. About 18% were inconclusive and are not listed. The list shows a part of the results. Unmarked numbers belong to inactive results. Rule as the data show it: active = normalized growth mostly below about 0.91 (no sharp cut-off); inconclusive = no clear call, values can overlap the other calls; inactive = mostly above about 0.92.
# Experiment: chemical genetic growth profiling, strain panel (AID 1159580);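 also: tested at 20 µM; growth read once vehicle control cultures reached saturation at 30 °C; 1 = growth at the plate median or of vehicle wells; lower values mean less growth of the strain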
# Settings: S. cerevisiae deletion strains, growth OD
# [1] = locus YAL040C, strain CLN3, active compounds read low
# [2] = locus YCL061C, strain MRC1 (second series), active compounds read low
# [3] = locus YDR363W, strain ESC2, active compounds read low
# [4] = locus YER002W, strain NOP16, active compounds read low
# [5] = locus YGR078C, strain PAC10, active compounds read low
# [6] = locus YJR075W, strain HOC1, active compounds read low
# [7] = locus YNL175C, strain NOP13, active compounds read low
# [8] = locus YNL197C, strain WHI3, active compounds read low
# [9] = locus YNL224C, strain SQS1, active compounds read low
# [10] = locus YOR083W, strain WHI5 (second series), active compounds read low
# [11] = locus YPL055C, strain LGE1, active compounds read low
# [12] = locus YDR150W, strain NUM1, active compounds read low
# [13] = locus YMR307W, strain GAS1, active compounds read low
# [14] = locus YNL128W, strain TEP1, active compounds read low
# [15] = locus YNL322C, strain KRE1, active compounds read low
# [16] = locus YHR030C, strain SLT2, active compounds read low
# [17] = locus YHR079C, strain IRE1, active compounds read low
# [18] = locus YJL095W, strain BCK1, active compounds read low
# [19] = locus YJR066W, strain TOR1, active compounds read low
# [20] = locus YLR113W, strain HOG1, active compounds read low
# [21] = locus YNL183C, strain NPR1, active compounds read low
# [22] = locus YOR231W, strain MKK1, active compounds read low
# [23] = locus YPL256C, strain CLN2, active compounds read low
# [24] = locus YAL013W, strain DEP1, active compounds read low
# [25] = locus YNL153C, strain GIM3, active compounds read low
structure (smiles),measurement,setting,value
Nc1ncnc2c1c(-c1ccc(Oc3ccccc3)cc1)cn2C1CCCC1,normalized growth,[1],0.94
same,normalized growth,[2],1.01
same,normalized growth,[3],1.02
same,normalized growth,[4],1.02
same,normalized growth,[5],0.934
same,normalized growth,[6],1.02
same,normalized growth,[7],1.01
same,normalized growth,[8],1.1
same,normalized growth,[9],0.952
same,normalized growth,[10],0.838 (active)
same,normalized growth,[11],0.989
Nc1ncnc2c1ncn2C1CCCC1,normalized growth,[1],1.01
same,normalized growth,[12],1
same,normalized growth,[3],1.02
same,normalized growth,[4],1.01
same,normalized growth,"locus YGR229C, strain SMI1, active compounds read low",1.02
same,normalized growth,[6],1.04
same,normalized growth,[13],1.01
same,normalized growth,[14],1.03
same,normalized growth,[7],1.01
same,normalized growth,[8],1.01
same,normalized growth,[9],1.03
same,normalized growth,[10],1.01
same,normalized growth,"locus YPL241C, strain CIN2, active compounds read low",1.01
C[C@@H]1O[C@@H](O[C@H]2C[C@@H](O)[C@]3(CO)[C@@H]4C(CC[C@]3(O)C2)[C@@]2(O)CC[C@H](C3COC(=O)C3)[C@@]2(C)C[C@H]4O)[C@H](O)[C@H](O)[C@H]1O (stereo not given in full),normalized growth,[1],0.998
same,normalized growth,[2],1
same,normalized growth,[12],0.996
same,normalized growth,[3],1
same,normalized growth,[4],0.996
same,normalized growth,[5],1.01
same,normalized growth,[13],1.01
same,normalized growth,[7],0.98
same,normalized growth,[8],1
same,normalized growth,[9],0.974
same,normalized growth,[15],1.01
same,normalized growth,[10],1.05
same,normalized growth,[11],1.01
CN(C)CCCSC(=N)N,normalized growth,[16],0.951
same,normalized growth,[17],0.968
same,normalized growth,[18],0.963
same,normalized growth,[19],0.903
same,normalized growth,[20],0.982
same,normalized growth,[21],0.92
same,normalized growth,[22],0.966
same,normalized growth,[23],0.978
N=C(N)SCCN,normalized growth,[24],1.06
same,normalized growth,"locus YAL021C, strain ccr4, active compounds read low",0.98
same,normalized growth,"locus YAL026C, strain drs2, active compounds read low",1
same,normalized growth,"locus YAL030W, strain snc1, active compounds read low",1.01
same,normalized growth,[1],1.05
same,normalized growth,"locus YBL061C, strain skt5, active compounds read low",1.01
same,normalized growth,"locus YBR009C, strain hhf1, active compounds read low",1
same,normalized growth,"locus YBR023C, strain chs3, active compounds read low",1
same,normalized growth,"locus YBR171W, strain sec66, active compounds read low",1.01
same,normalized growth,"locus YBR231C, strain swc5, active compounds read low",0.992
same,normalized growth,"locus YBR279W, strain paf1, active compounds read low",0.998
same,normalized growth,"locus YCL011C, strain gbp2, active compounds read low",1.01
same,normalized growth,"locus YCL016C, strain dcc1, active compounds read low",0.999
same,normalized growth,[2],0.995
same,normalized growth,"locus YCL061C, strain MRC1, active compounds read low",1.01
same,normalized growth,"locus YCL069W, strain vba3, active compounds read low",1.01
same,normalized growth,"locus YCR088W, strain abp1, active compounds read low",1
same,normalized growth,"locus YDL005C, strain med2, active compounds read low",0.997
same,normalized growth,"locus YDL040C, strain nat1, active compounds read low",0.998
same,normalized growth,"locus YDR001C, strain nth1, active compounds read low",1.01
same,normalized growth,"locus YDR069C, strain doa4, active compounds read low",0.999
same,normalized growth,"locus YDR137W, strain rgp1, active compounds read low",1
same,normalized growth,[12],1.02
same,normalized growth,"locus YDR159W, strain sac3, active compounds read low",0.995
same,normalized growth,"locus YDR195W, strain ref2",0.941
same,normalized growth,"locus YDR297W, strain sur2, active compounds read low",1.01
same,normalized growth,"locus YDR334W, strain swr1, active compounds read low",1
same,normalized growth,"locus YDR335W, strain msn5, active compounds read low",1
same,normalized growth,"locus YDR392W, strain spt3, active compounds read low",0.856
same,normalized growth,"locus YEL003W, strain gim4, active compounds read low",1.01
same,normalized growth,"locus YEL037C, strain rad23, active compounds read low",0.996
same,normalized growth,"locus YEL061C, strain CIN8 (second series), active compounds read low",1
same,normalized growth,[4],0.986
same,normalized growth,"locus YER015W, strain faa2, active compounds read low",1.01
same,normalized growth,"locus YER016W, strain bim1, active compounds read low",1
same,normalized growth,"locus YER111C, strain swi4, active compounds read low",1
same,normalized growth,"locus YER155C, strain BEM2 (second series), active compounds read low",0.985
same,normalized growth,"locus YFR010W, strain ubp6, active compounds read low",1.01
same,normalized growth,"locus YGL167C, strain pmr1, active compounds read low",1.01
same,normalized growth,"locus YGL173C, strain kem1, active compounds read low",1
same,normalized growth,"locus YGL227W, strain vid30, active compounds read low",1
same,normalized growth,"locus YGL240W, strain doc1, active compounds read low",0.985
same,normalized growth,"locus YGL253W, strain hxk2, active compounds read low",1.01
same,normalized growth,[5],0.994
same,normalized growth,"locus YHR013C, strain ard1, active compounds read low",0.969
same,normalized growth,"locus YHR027C, strain rpn1, active compounds read low",1.01
same,normalized growth,[16],1.07
same,normalized growth,[17],1.07
same,normalized growth,"locus YHR142W, strain chs7, active compounds read low",1.01
same,normalized growth,"locus YJL092W, strain hpr5, active compounds read low",0.998
same,normalized growth,"locus YJL095W, strain BCK1 (second series), active compounds read low",0.998
same,normalized growth,[18],1.04
same,normalized growth,"locus YJL115W, strain asf1, active compounds read low",0.99
same,normalized growth,"locus YJL129C, strain trk1, active compounds read low",1.03
same,normalized growth,"locus YJL154C, strain vps35, active compounds read low",0.997
same,normalized growth,"locus YJL164C, strain tpk1, active compounds read low",1.01
same,normalized growth,"locus YJL166W, strain qcr8, active compounds read low",1.01
same,normalized growth,"locus YJL187C, strain SWE1, active compounds read low",1
same,normalized growth,[19],0.976
same,normalized growth,[6],1.01
same,normalized growth,"locus YKL160W, strain elf1, active compounds read low",0.996
same,normalized growth,"locus YKR026C, strain gcn3, active compounds read low",1
same,normalized growth,"locus YKR091W, strain srl3, active compounds read low",1
same,normalized growth,"locus YLL001W, strain dnm1, active compounds read low",0.999
same,normalized growth,"locus YLL026W, active compounds read low",0.999
same,normalized growth,"locus YLL041C, strain sdh2, active compounds read low",1
same,normalized growth,"locus YLR027C, strain aat2, active compounds read low",1.01
same,normalized growth,[20],1.03
same,normalized growth,"locus YLR221C, strain rsa3, active compounds read low",1
same,normalized growth,"locus YLR258W, strain gsy2, active compounds read low",1
same,normalized growth,"locus YLR262C, strain YPT6 (second series), active compounds read low",0.991
same,normalized growth,"locus YLR320W, strain mms22, active compounds read low",0.997
same,normalized growth,"locus YLR342W, strain FKS1, active compounds read low",1.01
same,normalized growth,"locus YLR357W, strain rsc2, active compounds read low",0.833 (active)
same,normalized growth,"locus YLR370C, strain arc18, active compounds read low",1.01
same,normalized growth,"locus YLR384C, strain iki3, active compounds read low",1
same,normalized growth,"locus YML120C, strain ndi1, active compounds read low",0.999
same,normalized growth,"locus YMR058W, strain fet3, active compounds read low",1
same,normalized growth,"locus YMR125W, strain sto1, active compounds read low",0.993
same,normalized growth,"locus YMR129W, active compounds read low",1.02
same,normalized growth,"locus YMR205C, strain PFK2, active compounds read low",1.01
same,normalized growth,"locus YMR231W, strain pep5, active compounds read low",0.998
same,normalized growth,"locus YMR263W, strain SAP30, active compounds read low",1.01
same,normalized growth,[13],1.02
same,normalized growth,"locus YNL071W, strain lat1, active compounds read low",1
same,normalized growth,[14],0.987
same,normalized growth,[25],1
same,normalized growth,[7],0.991
same,normalized growth,[21],0.989
same,normalized growth,[8],0.992
same,normalized growth,"locus YNL209W, strain ssb2, active compounds read low",1.01
same,normalized growth,[9],1.01
same,normalized growth,"locus YNL248C, strain rpa49, active compounds read low",1.01
same,normalized growth,"locus YNL322C, strain KRE1 (second series), active compounds read low",0.998
same,normalized growth,"locus YNR049C, strain mso1, active compounds read low",1
same,normalized growth,"locus YOR001W, strain rrp6, active compounds read low",0.995
same,normalized growth,"locus YOR070C, strain gyp1, active compounds read low",0.989
same,normalized growth,"locus YOR080W, strain dia2, active compounds read low",0.996
same,normalized growth,[10],0.997
same,normalized growth,"locus YOR083W, strain WHI5, active compounds read low",0.995
same,normalized growth,"locus YOR106W, strain vam3, active compounds read low",1.04
same,normalized growth,[22],1.05
same,normalized growth,"locus YOR265W, strain rbl2, active compounds read low",1.01
same,normalized growth,"locus YOR270C, strain vph1, active compounds read low",1.06
same,normalized growth,"locus YOR290C, strain snf2, active compounds read low",0.956
same,normalized growth,"locus YPL051W, strain arl3, active compounds read low",0.994
same,normalized growth,[11],1.01
same,normalized growth,"locus YPL078C, strain atp4, active compounds read low",1.01
same,normalized growth,"locus YPL106C, strain sse1, active compounds read low",1
same,normalized growth,"locus YPL240C, strain hsp82, active compounds read low",1.02
same,normalized growth,[23],1.12
N=C(N)SCCc1ccc(CCSC(=N)N)cc1,normalized growth,[24],1.01
same,normalized growth,[1],1
same,normalized growth,[2],0.996
same,normalized growth,[12],1
same,normalized growth,[3],1.04
same,normalized growth,[4],0.996
same,normalized growth,[6],0.987
same,normalized growth,[25],0.964
same,normalized growth,[7],1
same,normalized growth,[8],1.03
same,normalized growth,[9],1.02
same,normalized growth,[15],1
same,normalized growth,[10],0.995
same,normalized growth,[11],1.02
